In all, about 5,500 compounds went through this assay and about 2,000 (36%) were called active. Roughly 18% stayed inconclusive and do not appear here. Cut-off read from the data, not from the text of the source: active = normalized growth mostly below about 0.91 (no sharp cut-off); inconclusive = no clear call, values can overlap the other calls; inactive = mostly above about 0.92. Some of the results follow.
Assay: chemical genetic growth profiling, strain panel (AID 1159580);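 note: tested at 20 µM; growth read once vehicle control cultures reached saturation at 30 °C; 1 = growth at the plate median or of vehicle wells; lower values mean less growth of the strain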
Settings: growth OD

Measured: normalized growth

c1coc(CNc2ncnc3nc[nH]c23)c1
inactive: S. cerevisiae deletion strains, locus YJR075W, strain HOC1, stronger effect = lower value 1 | S. cerevisiae deletion strains, locus YKL009W, strain mrt4, stronger effect = lower value 1.03 | S. cerevisiae deletion strains, locus YKL068W, stronger effect = lower value 0.979 | S. cerevisiae deletion strains, locus YKL085W, strain MDH1 (second series), stronger effect = lower value 1.01 | S. cerevisiae deletion strains, locus YKL085W, strain MDH1, stronger effect = lower value 1.01 | S. cerevisiae deletion strains, locus YKL160W, strain elf1, stronger effect = lower value 1.02 | S. cerevisiae deletion strains, locus YKL190W, strain CNB1, stronger effect = lower value 0.994 | S. cerevisiae deletion strains, locus YKR001C, strain vps1, stronger effect = lower value 1 | S. cerevisiae deletion strains, locus YKR026C, strain gcn3, stronger effect = lower value 0.999 | S. cerevisiae deletion strains, locus YKR091W, strain srl3, stronger effect = lower value 0.994 | S. cerevisiae deletion strains, locus YLL001W, strain dnm1, stronger effect = lower value 1.01 | S. cerevisiae deletion strains, locus YLL026W, stronger effect = lower value 0.999 | S. cerevisiae deletion strains, locus YLL041C, strain sdh2, stronger effect = lower value 0.997 | S. cerevisiae deletion strains, locus YLR027C, strain aat2, stronger effect = lower value 1 | S. cerevisiae deletion strains, locus YLR039C, strain RIC1, stronger effect = lower value 1.01 | S. cerevisiae deletion strains, locus YLR058C, strain SHM2, stronger effect = lower value 1 | S. cerevisiae deletion strains, locus YLR102C, strain apc9, stronger effect = lower value 0.989 | S. cerevisiae deletion strains, locus YLR113W, strain HOG1, stronger effect = lower value 0.993 | S. cerevisiae deletion strains, locus YLR221C, strain rsa3, stronger effect = lower value 0.975 | S. cerevisiae deletion strains, locus YLR258W, strain gsy2, stronger effect = lower value 0.996 | S. cerevisiae deletion strains, locus YLR262C, strain YPT6 (second series), stronger effect = lower value 0.977 | S. cerevisiae deletion strains, locus YLR262C, strain YPT6, stronger effect = lower value 0.981 | S. cerevisiae deletion strains, locus YLR268W, strain sec22, stronger effect = lower value 0.97 | S. cerevisiae deletion strains, locus YLR320W, strain mms22, stronger effect = lower value 1 | S. cerevisiae deletion strains, locus YLR330W, strain CHS5, stronger effect = lower value 0.994 | S. cerevisiae deletion strains, locus YLR342W, strain FKS1 (second series), stronger effect = lower value 1.02 | S. cerevisiae deletion strains, locus YLR342W, strain FKS1, stronger effect = lower value 1.01 | S. cerevisiae deletion strains, locus YLR357W, strain rsc2, stronger effect = lower value 0.98 | S. cerevisiae deletion strains, locus YLR370C, strain arc18, stronger effect = lower value 0.993 | S. cerevisiae deletion strains, locus YLR371W, strain rom2, stronger effect = lower value 0.99 | S. cerevisiae deletion strains, locus YLR384C, strain iki3, stronger effect = lower value 1 | S. cerevisiae deletion strains, locus YLR418C, strain cdc73, stronger effect = lower value 1 | S. cerevisiae deletion strains, locus YML016C, strain PPZ1, stronger effect = lower value 1 | S. cerevisiae deletion strains, locus YML032C, strain rad52, stronger effect = lower value 0.993 | S. cerevisiae deletion strains, locus YML120C, strain ndi1, stronger effect = lower value 0.992 | S. cerevisiae deletion strains, locus YML124C, strain tub3, stronger effect = lower value 1 | S. cerevisiae deletion strains, locus YMR058W, strain fet3, stronger effect = lower value 0.998 | S. cerevisiae deletion strains, locus YMR078C, strain ctf18, stronger effect = lower value 0.994 | S. cerevisiae deletion strains, locus YMR125W, strain sto1, stronger effect = lower value 0.974 | S. cerevisiae deletion strains, locus YMR129W, stronger effect = lower value 0.988 | S. cerevisiae deletion strains, locus YMR205C, strain PFK2, stronger effect = lower value 1 | S. cerevisiae deletion strains, locus YMR223W, strain ubp8, stronger effect = lower value 1.02 | S. cerevisiae deletion strains, locus YMR231W, strain pep5, stronger effect = lower value 0.991 | S. cerevisiae deletion strains, locus YMR263W, strain SAP30, stronger effect = lower value 0.986 | S. cerevisiae deletion strains, locus YMR307W, strain GAS1, stronger effect = lower value 1.11 | S. cerevisiae deletion strains, locus YNL067W, strain RPL9B, stronger effect = lower value 0.983 | S. cerevisiae deletion strains, locus YNL071W, strain lat1, stronger effect = lower value 0.999 | S. cerevisiae deletion strains, locus YNL128W, strain TEP1, stronger effect = lower value 0.99 | S. cerevisiae deletion strains, locus YNL153C, strain GIM3, stronger effect = lower value 0.991 | S. cerevisiae deletion strains, locus YNL183C, strain NPR1, stronger effect = lower value 0.914 | S. cerevisiae deletion strains, locus YNL209W, strain ssb2, stronger effect = lower value 0.986 | S. cerevisiae deletion strains, locus YNL233W, strain BNI4, stronger effect = lower value 1.01 | S. cerevisiae deletion strains, locus YNL248C, strain rpa49, stronger effect = lower value 0.989 | S. cerevisiae deletion strains, locus YNL250W, strain rad50, stronger effect = lower value 0.995 | S. cerevisiae deletion strains, locus YNL271C, strain bni1, stronger effect = lower value 0.988 | S. cerevisiae deletion strains, locus YNL298W, strain CLA4, stronger effect = lower value 1 | S. cerevisiae deletion strains, locus YNL307C, strain MCK1, stronger effect = lower value 0.995 | S. cerevisiae deletion strains, locus YNL322C, strain KRE1 (second series), stronger effect = lower value 0.992 | S. cerevisiae deletion strains, locus YNL322C, strain KRE1, stronger effect = lower value 0.987 | S. cerevisiae deletion strains, locus YNR049C, strain mso1, stronger effect = lower value 0.999 | S. cerevisiae deletion strains, locus YNR052C, strain pop2, stronger effect = lower value 0.993 | S. cerevisiae deletion strains, locus YOL006C, strain TOP1, stronger effect = lower value 0.981 | S. cerevisiae deletion strains, locus YOL012C, strain htz1 0.989 | S. cerevisiae deletion strains, locus YOL147C, strain pex11, stronger effect = lower value 0.999 | S. cerevisiae deletion strains, locus YOR001W, strain rrp6, stronger effect = lower value 1.01 | S. cerevisiae deletion strains, locus YOR061W, strain CKA2, stronger effect = lower value 1 | S. cerevisiae deletion strains, locus YOR069W, strain VPS5, stronger effect = lower value 1 | S. cerevisiae deletion strains, locus YOR070C, strain gyp1, stronger effect = lower value 1 | S. cerevisiae deletion strains, locus YOR080W, strain dia2, stronger effect = lower value 0.995 | S. cerevisiae deletion strains, locus YOR083W, strain WHI5, stronger effect = lower value 1 | S. cerevisiae deletion strains, locus YOR106W, strain vam3, stronger effect = lower value 1 | S. cerevisiae deletion strains, locus YOR136W, strain idh2, stronger effect = lower value 0.996 | S. cerevisiae deletion strains, locus YOR144C, strain elg1, stronger effect = lower value 0.99 | S. cerevisiae deletion strains, locus YOR184W, strain ser1, stronger effect = lower value 0.997 | S. cerevisiae deletion strains, locus YOR231W, strain MKK1, stronger effect = lower value 0.998 | S. cerevisiae deletion strains, locus YOR265W, strain rbl2, stronger effect = lower value 0.996 | S. cerevisiae deletion strains, locus YOR270C, strain vph1, stronger effect = lower value 0.99 | S. cerevisiae deletion strains, locus YOR290C, strain snf2, stronger effect = lower value 0.991 | S. cerevisiae deletion strains, locus YOR316C, strain cot1, stronger effect = lower value 0.989 | S. cerevisiae deletion strains, locus YPL051W, strain arl3, stronger effect = lower value 0.996 | S. cerevisiae deletion strains, locus YPL055C, strain LGE1, stronger effect = lower value 0.978 | S. cerevisiae deletion strains, locus YPL078C, strain atp4, stronger effect = lower value 1.01 | S. cerevisiae deletion strains, locus YPL106C, strain sse1, stronger effect = lower value 0.995 | S. cerevisiae deletion strains, locus YPL240C, strain hsp82, stronger effect = lower value 1.02 | S. cerevisiae deletion strains, locus YPL241C, strain CIN2, stronger effect = lower value 1 | S. cerevisiae deletion strains, locus YPL256C, strain CLN2, stronger effect = lower value 0.965 | S. cerevisiae deletion strains, locus YPR119W, strain clb2, stronger effect = lower value 0.999 | S. cerevisiae deletion strains, locus YPR141C, strain kar3, stronger effect = lower value 0.981 | S. cerevisiae deletion strains, locus YPR163C, strain tif3, stronger effect = lower value 1 | S. cerevisiae deletion strains, locus YPR167C, strain met16, stronger effect = lower value 0.99 | S. cerevisiae deletion strains, strain wtn01, stronger effect = lower value 0.986 | S. cerevisiae strains, strain wild type, stronger effect = lower value 0.999

From PubChem BioAssay AID1159580 (chemical genetic matrix, 2015)
